In test [1] the target is Glutathione peroxidase 1 (Homo sapiens) (UniProt P07203). The test is described as follows: Primary qHTS Assay for Inhibitors of Recombinant Selenoprotein Glutathione Peroxidase 1 (GPX1) (AID 1845191). Further: nearly all actives have a fitted effect of over 65% in size. Further: potency means the concentration at half of the fitted maximal effect. In short, it runs like this:
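GR-coupled readout: NADPH consumption tracked by fluorescence, ex 340/em 450 nm, at t=0 and after 15 min at RT. Final mix 10 nM GPX1, 1 mM GSH, 0.5 mM CHP, 0.5 mM NADPH, 100 nM GR, 0.01% BSA, following 30 min enzyme–compound preincubation.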
A general note: In qHTS, concentration-response curves come from the screen itself.

Test [2] has as its target Phospholipid hydroperoxide glutathione peroxidase GPX4 (Homo sapiens) (UniProt P36969). The test can be described thus: Primary qHTS Assay for Inhibitors of Recombinant Selenoprotein Glutathione Peroxidase 4 (GPX4) (AID 1845192). Further: nearly all actives have a fitted effect of over 65% in size. In short, it runs like this:
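Steps: GPX4 plus compound, 30 min RT; add GR/GSH/NADPH master mix; start with cumene hydroperoxide; read 340/450 nm fluorescence at 0 and 15 min. Finals were 200 nM GPX4, 1 mM GSH, 0.5 mM CHP, 0.5 mM NADPH, 100 nM GR.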

A short description of test [3]: HepG2 viability counterscreen (readout 2: ATP content) against the NCATS DSHEA and TCM libraries (AID 1794840).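 Further: HepG2 cells exposed to substances for about 24 h; 0% is about no effect.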 The procedure, abridged:
(§1)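 1,000 HepG2 cells/well, 4 h attach; compounds ~24 h, 37C/5% CO2. Readout 1: GF-AFC 25 uM final, 30 min, fluorescence 380/510 nm. Readout 2: CellTiter-Glo, 30 min RT, luminescence.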

Test [4] is described as follows: HepG2 viability counterscreen (readout 1: protease activity) against the NCATS DSHEA and TCM libraries (AID 1794841).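 Further: cells exposed to compounds for about 24 h before the protease read; 0% is about no effect.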 The procedure, abridged: as §1
For orientation: The purpose of a counterscreen is to sort out artefacts and off-target activity.

In test [5] the target is Luciferin 4-monooxygenase (Photinus pyralis) (UniProt P08659). The test is described as follows: Primary firefly luciferase (FLuc) qHTS assay for identification of artifact compounds. (AID 1845220). Further: nearly all actives have a fitted effect of over 60% in size. In short, it runs like this:
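Enzymatic FLuc inhibition assay: compounds pre-exposed to luciferin/ATP (10 uM each) for 15 min, then purified P. pyralis enzyme at 10 nM added. Read-out: luminescence at 5 min.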

Test [6] deals with Nanoluciferase (engineered Oplophorus gracilirostris luciferase). The test can be described thus: Primary Nanoluciferase (NLuc) qHTS assay for identification of artifact compounds. (AID 1845222).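 Further: NLuc secreted into diluted conditioned medium of S16 cells; series mostly up to about 54 µM; 0% = DMSO and -100% = no enzyme.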 In short, it runs like this:
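S16 cell supernatant NLuc, 1:55; cpds qHTS; 15 min RT dark; Nano-Glo substrate 1:100, 5 min; luminescence; Hill fit of % inhibition.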

The target of test [7] is Cytochrome P450 2C9 (Homo sapiens) (UniProt P11712). The test can be described thus: qHTS for inhibitors of CYP2C9 against the NCATS DSHEA and TCM libraries (AID 1919973). Further: potency means the concentration at half of the fitted maximal effect. In short, it runs like this: (§2)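 Concentration-response screening with isoform-matched pro-luciferin substrates. The CYP reaction was initiated by NADPH regenerating solution and ran 30-45 min in darkness at room temperature.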
Cytochrome P450 2C9 (Homo sapiens), sequence (P11712 whole entry, looked up, canonical isoform): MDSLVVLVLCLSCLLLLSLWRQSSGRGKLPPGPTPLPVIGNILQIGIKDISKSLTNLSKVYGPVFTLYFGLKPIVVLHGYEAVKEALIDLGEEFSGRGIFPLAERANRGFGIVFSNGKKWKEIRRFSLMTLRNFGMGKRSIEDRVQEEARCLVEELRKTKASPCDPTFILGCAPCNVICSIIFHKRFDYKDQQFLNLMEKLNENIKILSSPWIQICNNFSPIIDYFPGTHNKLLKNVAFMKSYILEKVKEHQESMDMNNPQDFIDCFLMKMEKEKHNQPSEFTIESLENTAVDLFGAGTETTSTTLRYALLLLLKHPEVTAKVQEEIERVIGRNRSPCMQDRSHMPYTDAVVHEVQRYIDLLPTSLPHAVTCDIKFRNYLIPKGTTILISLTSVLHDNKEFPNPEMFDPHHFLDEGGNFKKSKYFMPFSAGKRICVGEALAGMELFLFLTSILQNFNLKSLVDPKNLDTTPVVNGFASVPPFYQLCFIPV

Test [8] has as its target Cytochrome P450 2C19 (Homo sapiens) (UniProt P33261). The test is described as follows: qHTS for inhibitors of CYP2C19 against the NCATS DSHEA and TCM libraries (AID 1919974).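 Further: luminescence from luciferin released by CYP2C19 oxidation of a pro-luciferin substrate.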 Further: potency means the concentration at half of the fitted maximal effect. The procedure, abridged: as §2
Test [9] can be described thus: KB-3-1 P-gp reporter qHTS against the NCATS DSHEA and TCM libraries (AID 1919975). Further: 0% is about no effect. In short, it runs like this: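 CellTiter-Glo luminescence viability readout; KB-3-1 parental cells, 500/well, attached ~4 h, then compound for ~72 h, 37C, 5% CO2. Bortezomib intraplate control.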
Test [10] concerns the target Cytochrome P450 1A2 (Homo sapiens) (UniProt P05177). The test is described as follows: qHTS for inhibitors of CYPIA2 against the NCATS DSHEA and TCM libraries (AID 1919976). Further: potency means the concentration at half of the fitted maximal effect. The procedure, abridged: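 Enzyme and pro-luciferin substrate, or substrate alone as no-enzyme background, are pre-incubated with test samples for 15 min at room temperature. NADPH regeneration system (1x final) initiates a 30-45 min dark reaction; luciferase detection reagent follows before luminescence reading.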

A short description of test [11]: qHTS Counterscreen for compound interference against the NCATS DSHEA and TCM libraries (AID 1919978).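 Further: compounds preincubated with 1 µM D-luciferin or buffer before detection reagent; % of control where 0% means no effect.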 As to conditions: firefly luciferase detection reagent interference, luminescence. In short, it runs like this: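 Luminescence counterscreen for detection-kit interference: compounds at 19.5 nM–39.8 uM final, 15 min RT with 1 uM D-luciferin or buffer only; detection reagent added, 30 min RT, then read.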

Test [12] can be described thus: Dual reporter qHTS for agonist of Pregnane X Receptor (hPXR) against the NCATS DSHEA and TCM libraries: Fluorescence readout (AID 1920058). Further: 0% is about no effect. The procedure, abridged: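 Cells were plated at 2000 per well and allowed to attach for 5 h. Test substances were pinned in and incubated roughly 24 h. CellTiter-Fluor was then added and fluorescence measured after 1 h.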
Test [13] addresses Nuclear receptor subfamily 1 group I member 2 (Homo sapiens) (UniProt O75469). The test can be described thus: Dual reporter qHTS for antagonist of Pregnane X Receptor (hPXR) against the NCATS DSHEA and TCM libraries: Luminescence Readout (AID 1920060).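 Further: HepG2 cells carrying hPXR luciferase reporter stimulated with rifampicin at 2 µM; 0% is about no effect.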 The procedure, abridged: (§3)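 Antagonist mode: rifampicin 2 uM final co-added with compounds to hPXR-LucHepG2 cells for 24 h at 37C. Viability by CellTiter-Fluor, Ex/Em 405/540 nm, 1 h; reporter by ONE-Glo luminescence.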

Test [14] is described as follows: Dual reporter qHTS for antagonist of Pregnane X Receptor (hPXR) against the NCATS DSHEA and TCM libraries: Fluorescence Readout (AID 1920061). Further: 0% is about no effect. In short, it runs like this: as §3
Test [15] concerns the target Metallo-beta-lactamase type 2 (Klebsiella pneumoniae) (UniProt C7C422). The test can be described thus: qHTS to identify inhibitors of the New Delhi Metallo-beta-lactamase (NDM): assay validation screen against the NCATS LOPAC Collection (AID 1794843).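 Further: nitrocefin turnover by NDM-1 measured as 485 nm absorbance at plateau; series mostly up to about 38 µM; on the % scale 0 is the no-effect control and ±100 the full control effect.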 The procedure, abridged:
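NDM-1 at 2 nM final in 50 mM HEPES pH 7.0 with 1 uM ZnSO4 and 0.01% Tween20 was preincubated with library compounds in DMSO. Nitrocefin (50 uM stock) was then added, and absorbance at 485 nm was read at the kinetic plateau.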

A short description of test [16]: Primary fluorescence-based thiol-reactive (MSTI) qHTS assay for identification of artifact compounds. (AID 1845221).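 Further: series mostly up to about 54 µM; thiol-reactive compounds lower the probe fluorescence signal; nearly all actives have a fitted effect of over 65% in size.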 In short, it runs like this: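 In PBS pH 7.4 with 2% DMSO, each compound met 4 uM MSTI for one hour at ambient temperature, shielded from light, before fluorescence detection.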
Test [17] in a line: Primary redox qHTS assay for identification of artifact compounds. (AID 1845223).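 Further: 0% = DMSO and 100% = reference compound.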 The procedure, abridged:
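Redox-cycling detection via DTT (250 uM final) oxidation coupled to Amplex Red (25 uM)/HRP (250 mU/mL) in HBSS. 15 min preincubation plus 30 min after DTT, room temperature. Ex/Em 525/598 nm; 4-parameter Hill fit against DMSO and 10 uM DA3003.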

For test [18], the target named is Cytochrome P450 2D6 (Homo sapiens) (UniProt P10635). The test can be described thus: qHTS for inhibitors of CYP2D6 against the NCATS DSHEA and TCM libraries (AID 1919972). Further: on the % scale 0 is the no-effect control and ±100 the full control effect. The procedure, abridged:
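CYP2D6 enzyme with pro-luciferin substrate in manufacturer buffer (typically 100 mM KPO4), preincubated 15 min RT with substances (most at 19.5 nM upward); NADPH regeneration system (1x) started 30–45 min RT reaction; P450-Glo luminescence read after 30 min; quinidine as intraplate control.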

The target of test [19] is Nuclear receptor subfamily 1 group I member 2 (Homo sapiens) (UniProt O75469). The test is described as follows: Dual reporter qHTS for agonist of Pregnane X Receptor (hPXR) against the NCATS DSHEA and TCM libraries: Luminescence readout (AID 1920059). Further: 0% is about no effect. The procedure, abridged:
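hPXR-Luc HepG2 cells, 2000/well in 5% charcoal-stripped FBS medium, attached 5 h, then exposed 24 h at 37C to compounds. Viability by CellTiter-Fluor, then luciferase luminescence with ONE-Glo.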

For test [20], the target named is Cytochrome P450 3A4 (Homo sapiens) (UniProt P08684). The test can be described thus: qHTS for inhibitors of CYP3A4 against the NCATS DSHEA and TCM libraries (AID 1919971).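 Further: on the % scale 0 is the no-effect control and ±100 the full control effect; inhibition lowers luminescence from luciferin made by CYP3A4.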 In short, it runs like this: as §2
Cytochrome P450 3A4 (Homo sapiens), sequence (P08684 whole entry, looked up): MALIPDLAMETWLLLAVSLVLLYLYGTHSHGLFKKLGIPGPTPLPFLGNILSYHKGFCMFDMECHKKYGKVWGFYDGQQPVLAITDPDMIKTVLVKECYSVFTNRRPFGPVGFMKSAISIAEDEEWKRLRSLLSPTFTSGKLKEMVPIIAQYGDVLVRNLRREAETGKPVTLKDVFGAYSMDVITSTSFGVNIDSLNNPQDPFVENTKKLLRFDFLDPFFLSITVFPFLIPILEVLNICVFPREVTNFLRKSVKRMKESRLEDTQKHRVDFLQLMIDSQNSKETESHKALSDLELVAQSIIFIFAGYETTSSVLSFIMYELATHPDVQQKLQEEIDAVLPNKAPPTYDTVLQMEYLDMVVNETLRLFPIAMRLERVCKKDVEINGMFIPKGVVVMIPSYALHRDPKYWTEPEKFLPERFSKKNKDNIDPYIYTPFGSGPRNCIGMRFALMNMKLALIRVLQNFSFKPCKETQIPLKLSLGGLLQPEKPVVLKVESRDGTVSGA

This note sets out measurements from PubChem BioAssay (NCATS).

Unmarked numbers belong to inactive results. Inconclusive results are not listed. The source made the active and inactive calls. The call rests on the fitted dose curve; in most records, active means well fitted curve in the direction sought with a large enough effect; inconclusive means small, poorly fitted or top-dose-only effect, or another doubt; inactive means no such curve, though single readings can be large; an effect the other way counts as inactive or inconclusive.

Glutathione peroxidase 1 (Homo sapiens), sequence (P07203 whole entry, looked up): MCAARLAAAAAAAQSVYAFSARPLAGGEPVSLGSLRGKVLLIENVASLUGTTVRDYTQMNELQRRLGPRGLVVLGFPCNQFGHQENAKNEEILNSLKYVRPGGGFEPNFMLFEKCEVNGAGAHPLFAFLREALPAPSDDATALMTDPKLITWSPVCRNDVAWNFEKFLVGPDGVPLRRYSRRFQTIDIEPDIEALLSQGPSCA
Nuclear receptor subfamily 1 group I member 2 (Homo sapiens), sequence (O75469 whole entry, looked up): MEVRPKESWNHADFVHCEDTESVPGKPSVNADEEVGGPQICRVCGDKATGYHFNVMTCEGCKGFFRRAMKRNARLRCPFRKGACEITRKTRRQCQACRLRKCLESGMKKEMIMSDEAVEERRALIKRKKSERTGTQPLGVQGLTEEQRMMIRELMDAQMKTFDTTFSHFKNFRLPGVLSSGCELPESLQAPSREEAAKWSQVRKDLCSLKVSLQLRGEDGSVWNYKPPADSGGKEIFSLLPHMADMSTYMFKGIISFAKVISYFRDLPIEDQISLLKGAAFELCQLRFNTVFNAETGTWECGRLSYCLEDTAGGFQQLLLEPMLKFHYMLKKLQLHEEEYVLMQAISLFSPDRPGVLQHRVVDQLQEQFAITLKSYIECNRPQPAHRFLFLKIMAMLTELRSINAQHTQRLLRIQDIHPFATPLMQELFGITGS
Cytochrome P450 2C19 (Homo sapiens), sequence (P33261 whole entry, looked up): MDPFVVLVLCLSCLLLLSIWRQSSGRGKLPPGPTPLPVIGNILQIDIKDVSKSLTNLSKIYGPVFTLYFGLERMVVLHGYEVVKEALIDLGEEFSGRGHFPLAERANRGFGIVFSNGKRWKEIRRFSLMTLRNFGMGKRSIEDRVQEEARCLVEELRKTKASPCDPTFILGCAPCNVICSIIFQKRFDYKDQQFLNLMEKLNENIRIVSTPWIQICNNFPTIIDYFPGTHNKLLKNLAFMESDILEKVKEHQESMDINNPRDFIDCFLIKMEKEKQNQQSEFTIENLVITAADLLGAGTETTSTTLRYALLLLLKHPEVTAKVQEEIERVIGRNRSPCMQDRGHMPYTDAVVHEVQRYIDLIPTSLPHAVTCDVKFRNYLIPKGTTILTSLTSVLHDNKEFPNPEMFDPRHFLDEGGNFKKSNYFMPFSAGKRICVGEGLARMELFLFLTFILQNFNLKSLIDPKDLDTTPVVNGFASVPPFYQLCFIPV
Phospholipid hydroperoxide glutathione peroxidase GPX4 (Homo sapiens), sequence (P36969 whole entry, looked up): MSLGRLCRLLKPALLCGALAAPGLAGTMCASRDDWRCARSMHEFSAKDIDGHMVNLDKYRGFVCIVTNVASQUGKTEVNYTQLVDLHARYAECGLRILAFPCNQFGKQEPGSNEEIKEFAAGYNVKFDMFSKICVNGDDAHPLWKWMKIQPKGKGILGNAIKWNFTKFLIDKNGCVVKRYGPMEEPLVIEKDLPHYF
Cytochrome P450 1A2 (Homo sapiens), sequence (P05177 whole entry, looked up): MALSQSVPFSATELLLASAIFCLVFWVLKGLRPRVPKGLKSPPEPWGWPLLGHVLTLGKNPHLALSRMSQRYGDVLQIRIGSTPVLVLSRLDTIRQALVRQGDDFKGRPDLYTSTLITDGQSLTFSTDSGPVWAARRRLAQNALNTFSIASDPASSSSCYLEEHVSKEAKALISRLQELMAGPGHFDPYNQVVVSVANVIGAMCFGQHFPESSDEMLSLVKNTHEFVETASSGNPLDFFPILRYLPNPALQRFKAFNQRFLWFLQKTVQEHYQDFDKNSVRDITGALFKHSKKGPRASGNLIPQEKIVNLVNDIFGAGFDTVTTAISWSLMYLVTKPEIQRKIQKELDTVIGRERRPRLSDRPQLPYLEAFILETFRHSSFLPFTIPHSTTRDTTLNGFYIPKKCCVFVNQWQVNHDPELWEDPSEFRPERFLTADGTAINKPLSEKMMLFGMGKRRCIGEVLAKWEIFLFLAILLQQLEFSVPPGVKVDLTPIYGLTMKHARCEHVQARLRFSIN
Metallo-beta-lactamase type 2 (Klebsiella pneumoniae), sequence (C7C422 whole entry, looked up): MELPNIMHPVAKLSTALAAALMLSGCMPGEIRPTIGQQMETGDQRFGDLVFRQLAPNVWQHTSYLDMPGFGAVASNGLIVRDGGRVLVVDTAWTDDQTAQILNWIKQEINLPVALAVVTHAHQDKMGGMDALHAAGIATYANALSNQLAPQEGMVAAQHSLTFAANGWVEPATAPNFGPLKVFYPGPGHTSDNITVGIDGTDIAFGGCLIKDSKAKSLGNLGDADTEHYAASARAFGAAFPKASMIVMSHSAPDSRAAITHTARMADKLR
Cytochrome P450 2D6 (Homo sapiens), sequence (P10635 whole entry, looked up): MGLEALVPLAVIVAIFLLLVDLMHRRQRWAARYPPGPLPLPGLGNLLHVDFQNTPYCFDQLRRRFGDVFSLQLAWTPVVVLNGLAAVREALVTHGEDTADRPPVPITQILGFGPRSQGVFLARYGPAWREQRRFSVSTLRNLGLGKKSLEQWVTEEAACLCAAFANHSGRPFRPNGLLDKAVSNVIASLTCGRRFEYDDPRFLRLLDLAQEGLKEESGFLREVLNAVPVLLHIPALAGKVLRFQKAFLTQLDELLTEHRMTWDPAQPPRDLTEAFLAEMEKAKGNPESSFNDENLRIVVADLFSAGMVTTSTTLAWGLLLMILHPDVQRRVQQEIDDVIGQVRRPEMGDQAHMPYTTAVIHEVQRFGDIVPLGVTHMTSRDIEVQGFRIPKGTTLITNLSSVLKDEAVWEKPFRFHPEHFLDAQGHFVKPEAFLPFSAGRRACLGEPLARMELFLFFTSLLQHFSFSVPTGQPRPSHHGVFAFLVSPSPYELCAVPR

Turning to `CC(=O)O[C@H]1C[C@@H]2CC[C@@H]3[C@H](CC[C@@]4(C)[C@H]3C[C@H](N3CC[N+](C)(C)CC3)[C@@H]4OC(C)=O)[C@@]2(C)C[C@@H]1N1CC[N+](C)(C)CC1`, the Potency result in test [1] and in test [2] was “inactive” in each case.
For the molecule `CN(C)Cc1ccccc1`, the Potency entry in test [1] and in test [2] was “inactive” each time.
Turning to `CC(=O)C1=C(O)C=C2Oc3c(C(C)=O)c(O)c(C)c(O)c3[C@]2(C)C1=O`, the molecule was classed as inactive in [3], in test [4], in [9], in test [12], in [13] and in [14]. Besides, the Potency entry in test [1], in [2], in [5] and in test [6] was “inactive” in each case. Also, the Potency was 4.47 µM (active) in [7], 3.98 µM (active) in test [8] and 7.94 µM (active) in [10]. For the same molecule, the max response in [11] was -5.05%.
For `CC1=C(C(=O)OCCN(Cc2ccccc2)c2ccccc2)C(c2cccc([N+](=O)[O-])c2)C(P2(=O)OCC(C)(C)CO2)=C(C)N1` (configuration not stated), the Potency result in test [1] is “inactive”.
The same measure, in the same setting: the same measure for `O=[N+]([O-])c1ccc(Oc2ccc(N=C=S)cc2)cc1`: “inactive”.
On to `Cn1nnnc1SCC1=C(C(=O)O)N2C(=O)[C@@H](NC(=O)[C@H](OC=O)c3ccccc3)[C@H]2SC1`, for which the Potency in test [1] was 9.04 µM (active).
`C[C@H]1C[C@@H]2[C@H]([C@@H](O)C[C@@]3(C)[C@H]2CC[C@]3(O)C(=O)COC(=O)CCC(=O)O)[C@@]2(C)C=CC(=O)C=C12`: the Potency entry in test [1] and in test [2] was “inactive” in each case.
As to `CCCCCCCCCCCCCCCCCC(=O)OCCO`, the Potency result in [1] and in [2] was “inactive” each time.
`O=C(Cn1cnnn1)N[C@@H]1C(=O)N2C(C(=O)O)=C(CSc3nncs3)CS[C@H]12`: the Potency in test [1] is 18 µM (active). Further, the Potency result in test [2] was “inactive”.
As for `Cc1c(N)nc(C(CC(N)=O)NCC(N)C(N)=O)nc1C(=O)NC(C(=O)NC(C)C(O)C(C)C(=O)NC(C(=O)NCCc1nc(-c2nc(C(=O)NCCCN[C@@H](C)c3ccccc3)cs2)cs1)C(C)O)C(O[C@@H]1O[C@@H](CO)[C@@H](O)[C@H](O)[C@@H]1O[C@H]1O[C@H](CO)[C@@H](O)[C@H](OC(N)=O)[C@@H]1O)c1cnc[nH]1` (some centres not stated), the Potency entry in test [1] and in test [2] was “inactive” each time.
Regarding `Cc1ccc(C2(O)CCN(CCCC(=O)c3ccc(F)cc3)CC2)cc1`, the Potency entry in [1] and in test [2] was “inactive” each time.
Consider `CC(CN1c2ccccc2Sc2ccc(S(=O)(=O)N(C)C)cc21)N(C)C` (configuration not stated), for which the Potency result in test [1] was “inactive”.
Take `CN1C(=O)c2sccc2N(C)c2nc(Nc3ccc(S(N)(=O)=O)cc3)ncc21`: in [1], the Potency result was “inactive”.
Take `Cc1cc(Nc2ccccc2C(=O)O)ccc1Cl`: the Potency entry in test [1] was “inactive”.
On the same count and under the same terms, to `COc1cc2[nH]c(C)c(CCN3CCN(c4ccccc4)CC3)c2cc1OC` belongs “inactive”.
Take `CN[C@H]1CC[C@@H](c2ccc(Cl)c(Cl)c2)c2ccccc21`: the call in test [15] was inactive. Also, the Potency result in test [1] and in test [2] was “inactive” each time.
Turning to `O=C(OCCO)c1ccccc1O`, the Potency entry in test [1] and in test [2] was “inactive” in each case.
Regarding `CC#CCC(C)[C@H](O)/C=C/[C@@H]1[C@H]2c3cccc(CCCC(=O)O)c3O[C@H]2C[C@H]1O` (some centres not stated), the Potency result in test [1] and in test [2] was “inactive” throughout.
Consider `NCCCC(=O)O`, for which the molecule was called inactive in test [15]. Besides, the Potency entry in test [1] and in [2] was “inactive” each time.
For `CN=C(NC)NCc1ccccc1`, the Potency result in test [1] and in test [2] was “inactive” in each case.
Consider `C=C1[C@H]2CC[C@H](C(=O)O)[C@@]23CC[C@H](C3)C1(C)C`, for which the outcome in test [3], in [4], in test [18], in test [9], in test [12] and in test [19] was inactive. The molecule was called inactive in test [13] and in [14]. The Potency entry in test [1], in test [2], in [5], in [16], in test [6] and in test [17] was “inactive” in each case. For the same molecule, the Potency result in test [7], in test [8] and in test [10] was “inactive” each time. For the same molecule, the max response in [11] was 1.56%.
For the molecule `CCC(C)(C)OC(=O)N[C@@H](Cc1c[nH]c2ccccc12)C(=O)N[C@@H](CCSC)C(=O)N[C@@H](CC(=O)O)C(=O)N[C@@H](Cc1ccccc1)C(N)=O`, the Potency entry in test [1] was “inactive”.
`COc1ccc(C(=O)Nc2ccccc2CCC2CCCCN2C)cc1` (configuration not stated): the Potency result in test [1] and in test [2] was “inactive” in each case.
`CCC(c1ccccc1)c1noc(CCN(CC)CC)n1` (configuration not stated): the Potency entry in test [1] and in test [2] was “inactive” in each case.
Regarding `CCCCCCCCCC(=O)O`, the outcome in [3], in test [4], in test [20], in test [18], in test [9] and in test [12] was inactive. Besides, the molecule was classed as inactive in [19], in [13] and in test [14]. Also, the Potency result in test [1], in [2], in test [7], in test [8] and in test [10] was “inactive” throughout. Further, in [11], the max response was -0.481%.
For the molecule `CCCCCCCCCCCCCCCC(=O)OCCC1CCN(CCCN2c3ccccc3Sc3ccc(S(=O)(=O)N(C)C)cc32)CC1`, the Potency result in test [1] and in [2] was “inactive” each time.
